Measured values: publication PMC5540273 (PLoS ONE, 2017)
“And” between values parts separate entries of the source, which are not always exact repeats. Equal values may be shown once. Read-outs that look alike come from different tables or passages of the source.

Key:
[1] = tested on: PIKFYVE; settings: concentration: 1 μM, replicates: in singlicate, n = 1
[2] = tested on: PIM1; settings: concentration: 1 μM, replicates: in singlicate; n = 1
[3] = tested on: PIM2; settings: concentration: 1 μM, replicates: in singlicate; n = 1
[4] = tested on: PIM3; settings: concentration: 1 μM, replicates: in singlicate; n = 1
[5] = tested on: PIP5K1A; settings: concentration: 1 μM, replicates: in singlicate, n = 1
[6] = tested on: PIP5K1C; settings: concentration: 1 μM, replicates: in singlicate, n = 1
[7] = tested on: PIP5K2B; settings: concentration: 1 μM, replicates: in singlicate, n = 1
[8] = tested on: T1, PIP5K2C; settings: concentration: 1 μM, replicates: in singlicate, n = 1
T1 construct: gene PIP4K2C

[9] = tested on: T2, PKAC-alpha; settings: concentration: 1 μM, replicates: in singlicate, n = 1
T2 construct: gene PRKACA

[10] = tested on: T3, PKAC-beta; settings: concentration: 1 μM, replicates: in singlicate, n = 1
T3 construct: gene PRKACB
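Note: KINOMEscan kinase panel screen.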

SMILES | %Inh [1] | %Inh [2] | %Inh [3] | %Inh [4] | %Inh [5] | %Inh [6] | %Inh [7] | %Inh [8] | %Inh [9] | %Inh [10] | %Inh ([1]; 1 µM) | %Inh ([5]; 1 µM) | %Inh ([6]; 1 µM) | %Inh ([7]; 1 µM) | %Inh ([8]; 1 µM) | %Inh ([9]; 1 µM) | %Inh ([10]; 1 µM)
Fc1ccc(-c2ncn(CCCN3CCOCC3)c2-c2ccccn2)cc1 [SB-211742] | 9% | 0% | 8% | 0% | 22% | 47% | 0% | 27% | 0% | 32% |  |  |  |  |  |  | 
CN1c2ccc(NCc3ccc(F)cc3)cc2-c2c(cnn2C)S1(=O)=O | 32% | 0% | 2% | 0% | 31% | 31% | 0% | 3% | 9% | 0% |  |  |  |  |  |  | 
N#Cc1c(N2CCOCC2)sc(-c2ccn[nH]2)c1-c1ccc(Cl)cc1 | 44% | 18% | 0% | 16% | 0% | 0% | 7% | 0% | 0% | 0% |  |  |  |  |  |  | 
NS(=O)(=O)c1cccc(-c2ccc3nccc(-c4cccc(S(N)(=O)=O)c4)c3c2)c1 [GW867253] | 21% | 3% | 0% | 9% | 21% | 0% | 0% | 41% | 0% | 0% |  |  |  |  |  |  | 
COC(=O)Nc1nc2cc(Oc3ccc(NC(=O)Nc4cc(F)ccc4F)cc3)ccc2[nH]1.Cl [GW701424] | 31% | 13% | 0% | 2% | 41% | 9% | 14% | 40% | 0% | 0% |  |  |  |  |  |  | 
CC(C)(CN)c1nc(-c2ccc(Cl)c(O)c2)c(-c2ccncc2)[nH]1.O=C(O)C(F)(F)F [SB-477794] |  |  |  |  |  |  |  |  |  |  | 31% and 49% | 40% and 61% | 3% and 61% | 0% and 19% | 64% and 49% | 86% and 87% | 56% and 89%
